The results in this text go back to PubChem BioAssay AID1970 (National Center for Advancing Translational Sciences (NCATS), 2009).

Inconclusive results are not listed. Activity calls are given as the source filed them. The call rests on the fitted dose curve; in most records, active means well fitted inhibition curve with a large enough effect; inconclusive means small, poorly fitted or top-dose-only effect; inactive means flat fitted curve, though single readings scatter.

In this assay the target is Dual specificity protein kinase CLK4 (Homo sapiens) (UniProt Q9HAZ1). Briefly: Confirmation Assay for Inhibitors of CDC-like Kinase 4 (Kinase-Glo Assay). As to conditions: recombinant Clk4, Kinase-Glo ATP depletion luminescence; series mostly up to 47.7 µM. The method, boiled down: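 RS repeat peptide (100 uM) and ATP (1 uM) phosphorylated by 25 nM Clk4 (final) in Tris pH 7.5 with MgCl2, EGTA, DTT and Triton X-100. After 4.5 h at room temperature, remaining ATP read as Kinase-Glo luminescence.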
Chain of Dual specificity protein kinase CLK4 (Homo sapiens) (Q9HAZ1 whole entry, looked up): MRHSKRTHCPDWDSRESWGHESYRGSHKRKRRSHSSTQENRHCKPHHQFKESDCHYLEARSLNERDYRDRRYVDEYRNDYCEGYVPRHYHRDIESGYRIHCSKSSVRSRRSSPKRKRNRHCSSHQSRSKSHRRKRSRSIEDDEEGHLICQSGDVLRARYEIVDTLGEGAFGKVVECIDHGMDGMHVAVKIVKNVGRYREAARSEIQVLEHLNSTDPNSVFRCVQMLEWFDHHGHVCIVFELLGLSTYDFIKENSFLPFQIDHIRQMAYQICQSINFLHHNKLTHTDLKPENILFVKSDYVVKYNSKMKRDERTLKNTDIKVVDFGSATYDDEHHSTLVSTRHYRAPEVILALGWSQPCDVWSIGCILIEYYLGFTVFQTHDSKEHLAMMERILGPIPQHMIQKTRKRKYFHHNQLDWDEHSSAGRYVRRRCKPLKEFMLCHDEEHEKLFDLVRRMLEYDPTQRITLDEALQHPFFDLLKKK
A general note: In Kinase-Glo more light means more ATP remaining.
On to `c1nc(NCC2CCOC2)c2cc(-c3ccc4c(c3)OCO4)ccc2n1` (stereo not given), for which the Potency is 58.2 nM (active). As for `c1nc(NCCc2cnc[nH]2)c2cc(-c3ccoc3)ccc2n1`, the figure is 412 nM (active); as for `COc1cccc(-c2ccc3ncnc(NCc4ccc5c(c4)OCO5)c3c2)c1`, 1410 nM (active); as for `Cc1nc(CN(C)c2ncnc3ccc(-c4ccc5c(c4)OCO5)cc23)cs1`, 33.6 nM (active). The same measure for `CCOC(=O)c1ccc(-c2ccc3ncnc(NCCc4cnc[nH]4)c3c2)o1`: 92.3 nM (active). As for `c1coc(CCNc2ncnc3ccc(-c4ccc5c(c4)OCO5)cc23)c1`, the figure is 59.8 nM (active). As for `Fc1cccc(CNc2ncnc3ccc(-c4ccc5c(c4)OCO5)cc23)c1`, the Potency is 100 nM (active).

Take `Cc1cccc(CNc2ncnc3ccc(-c4ccoc4)cc23)c1`: the Potency is 199 nM (active). For `c1cncc(CNc2ncnc3ccc(-c4ccc5c(c4)OCCO5)cc23)c1`, the Potency was 447 nM (active). The same measure for `CCN(Cc1cccs1)c1ncnc2ccc(-c3ccc4c(c3)OCO4)cc12`: 51.9 nM (active).
